Laboratory results reported in PubChem BioAssay (NCI).
This is part of a sample that, as a whole, favours compounds with a hit. Of some 83,000 tested, about 20% had one in any assay.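 Each cell line was grown in a 96-well plate and treated with one concentration of compound for 48 hours. Values below 10 were considered active.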 A number with no mark means an inactive call. The source made the active and inactive calls.

Key:
Assay in all cases: NCI-60 one-dose screen, 48 h (100 = growth as untreated, 0 = no growth, -100 = all killed)
Settings in all cases: 10 µM unless noted
HT29 colon = system: HT29 colon
SNB-19 CNS = system: SNB-19 CNS
U251 CNS = system: U251 CNS
PC-3 prostate = system: PC-3 prostate
SK-MEL-5 melanoma = system: SK-MEL-5 melanoma
UACC-62 melanoma = system: UACC-62 melanoma
LOX IMVI melanoma = system: LOX IMVI melanoma
SK-MEL-28 melanoma = system: SK-MEL-28 melanoma
SK-MEL-2 melanoma = system: SK-MEL-2 melanoma
EKVX NSCLC = system: EKVX NSCLC
SN12C renal = system: SN12C renal
UO-31 renal = system: UO-31 renal
TK-10 renal = system: TK-10 renal
ACHN renal = system: ACHN renal
CAKI-1 renal = system: CAKI-1 renal
A498 renal = system: A498 renal
CCRF-CEM leukemia = system: CCRF-CEM leukemia
MOLT-4 leukemia = system: MOLT-4 leukemia
SNB-75 CNS = system: SNB-75 CNS

| SMILES | growth (HT29 colon) | growth (SNB-19 CNS) | growth (U251 CNS) | growth (PC-3 prostate) | growth (SK-MEL-5 melanoma) | growth (UACC-62 melanoma) | growth (LOX IMVI melanoma) | growth (SK-MEL-28 melanoma) | growth (SK-MEL-2 melanoma) | growth (EKVX NSCLC) | growth (SN12C renal) | growth (UO-31 renal) | growth (TK-10 renal) | growth (ACHN renal) | growth (CAKI-1 renal) | growth (A498 renal) | growth (CCRF-CEM leukemia) | growth (MOLT-4 leukemia) | growth (SNB-75 CNS) |
| --- | --- | --- | --- | --- | --- | --- | --- | --- | --- | --- | --- | --- | --- | --- | --- | --- | --- | --- | --- |
| Cc1cc2nc(C(Cl)Cl)nc(-c3ccccc3)n2n1 | 12.6% | 62.7% | 36% | 65.1% | 94.4% | 88.9% | 75.1% | 85.1% | 110% | 61% | 85.6% | 75.1% | 59.2% | 11.6% | 35% | 20.8% | 79.1% | 53.1% |  |
| O=C(c1ccccc1)[C@@H](c1ccccc1)[C@]1(O)C(=O)Nc2ccccc21 | 101% | 94.1% | 101% | 90.7% | 92.1% | 85.9% | 91.1% | 96.2% | 96.9% | 105% | 82.3% | 76.1% | 112% | 90.1% | 84.6% | 100% | 100% | 102% | 83.7% |
| C=CCn1c(SCC(=O)Nc2ccc(C(=O)/C=C/c3ccc(Cl)cc3)cc2)nnc1-c1ccccc1 | 89.2% | 92.6% | 94.3% | 75.2% | 98.7% | 85.1% | 92.3% | 90.2% | 109% | 92.3% | 92.8% | 76.5% | 87.9% | 99.9% | 92.6% | 99.5% | 85.6% | 68.6% | 70.8% |
| Cc1ccc(C(F)(F)F)cc1N1CCN(C(=O)[C@H]2C[C@H]2c2ccc(C(F)(F)F)nc2)CC1 | 79.8% | 90.5% | 94.2% | 77.7% | 81.6% | 74.8% | 96.2% | 100% | 89.1% | 90.7% | 92.6% | 69% | 96.4% | 91.8% | 69.3% | 95.3% | 90.2% | 73.2% | 92.2% |
| COc1cc2cc(Oc3ccc(NC(=O)Nc4ccc(F)c(C(F)(F)F)c4)cc3)c(C)nc2cc1OCCN1CCCCC1 | -74% (active) | 62.9% | -85.3% (active) | -76% (active) | -89.3% (active) | 50.6% | -70.4% (active) | -62.5% (active) | 102% | 57.6% | 91.7% | 75.3% | 118% | 84.1% | -85% (active) | 84.7% | 2.51% (active) | -14.5% (active) | 92.7% |
| O=C(O)c1cc2ccccc2s1 | 110% | 111% | 95.9% | 96.4% | 104% | 107% | 99.6% | 117% | 127% | 106% | 106% | 94.5% | 123% | 103% | 94.7% | 108% | 100% | 100% | 97.9% |
| C#CCOc1ccc(C2=NN(C)C3N=C(Cl)c4ncn(C)c4N23)cc1OCC#C (stereo unspecified) | 103% | 103% | 98.7% | 91.1% | 86.1% | 84.3% | 89.2% | 96.5% | 105% | 102% | 97.6% | 74.6% | 99% | 89.6% | 103% | 85.4% | 87.4% | 82.9% | 97.6% |
| COc1ccc(/C=C/C(=O)c2ccc(-n3cc(CN4CCN(c5cc6c(cc5F)c(=O)c(C(=O)O)cn6C5CC5)CC4)nn3)cc2)cc1 | 29.6% | 67.7% | 41.4% | 56.3% | 69% | 53.9% | 27.9% | 79.7% | 97% | 96.6% | 32.6% |  | 104% | 85% | 67.8% | 68.2% | 44% | 64.2% | 58.3% |
| CC1=C([Se]CC(OC(=O)[C@@H](CO)NC(=O)OC(C)(C)C)C(=O)NCCCCCC(=O)OCc2ccccc2)C(=O)c2ccccc2C1=O (stereo partly specified) | -67.5% (active) | -87% (active) | -85.8% (active) | -72.6% (active) | -89.9% (active) | -76% (active) | -76.6% (active) | -89.1% (active) | -79.9% (active) | -75.5% (active) | -72.9% (active) | -99.8% (active) | -95.8% (active) | -83.3% (active) | -86.5% (active) | 31.2% | -8.88% (active) | -21.6% (active) | -99.6% (active) |
| CN1CCN(CC(=O)N(C)c2ccc(N=C(c3ccccc3)c3c(O)[nH]c4ccc([N+](=O)[O-])cc34)cc2)CC1 | 22.7% | 89.2% | 73.1% | 47.6% | 53% | 102% | 36.3% | 75.4% | 52.7% | 94.2% |  | 28.8% | 103% | 54% | 47.1% | 66.7% | 15.1% | 15.7% | 74.3% |
| Cc1c(C(=O)C(SC(=S)N2CCOCC2)SC(=S)N2CCOCC2)nnn1-c1ccc([N+](=O)[O-])cc1 | 92.3% | 96.3% | 95.3% | 96.1% | 107% | 88% | 108% | 103% | 106% | 113% | 96.4% | 74.7% | 100% | 98% | 94.9% | 128% | 67.9% | 91.1% |  |
| CN1CCN(c2ccc(Nc3ncc4[nH]c(=O)n(Cc5ccccc5N)c4n3)cc2)CC1 | 80.2% | 107% | 100% | 83.1% | 101% | 97.6% | 88.7% | 111% | 104% | 102% | 86.5% | 62.5% | 86.4% | 89.9% | 66.4% | 66.4% | 96.4% | 93.4% | 39.9% |
| Cn1nc(-c2ccc(Cl)cc2)nc2c(=O)n(C)c(=O)nc1-2 | -77.3% (active) | -84.5% (active) | -82.6% (active) | 16.6% | -98.5% (active) | -55.2% (active) | -58.6% (active) | -64.4% (active) | -44.6% (active) | -31.2% (active) | -72.5% (active) | 12.3% | 70.3% | -88.7% (active) | 6.17% (active) | -94.8% (active) | -27.6% (active) | -47.3% (active) | -100% (active) |
| CCOC(=O)CC1CSC(N/N=C(/C)c2cccc(C(F)(F)F)c2)=N1 (stereo unspecified) | 94.3% | 106% | 98.4% | 97.8% | 105% | 97.1% | 104% | 107% | 123% | 89.3% | 103% | 80.2% | 95.8% | 106% | 91.6% | 97.4% | 104% | 95.8% | 98.3% |
| O=c1c2cccc3c(N4CCOCC4)ccc(c32)c2nc3ccccc3n12 | 93.7% | 95.8% | 90.7% | 99.9% | 73.4% | 62.1% | 84.8% | 107% | 108% | 38.3% | 87.6% | 65.9% | 71.8% | 91.1% | 69.6% | 101% | 93.1% | 90.8% | 79.1% |
